Screens: PubChem, National Center for Advancing Translational Sciences (NCATS)
RXFP1 agonist – qHTS Assay for Agonists of the Relaxin Receptor RXFP1; actives 0.3% (n = 370,000); Relaxin receptor 1 (Homo sapiens), Q9HBX9; AID 2676, 2010; HEK293T-RXFP1 cAMP TR-FRET, 30 min; response scale: percent of porcine relaxin response, buffer zero; Potency, µM (top dose mostly 57.5 µM), most hits filed as activators; also: nearly all actives have a fitted effect of over 60% in size
Target sequence (Q9HBX9 whole entry, looked up): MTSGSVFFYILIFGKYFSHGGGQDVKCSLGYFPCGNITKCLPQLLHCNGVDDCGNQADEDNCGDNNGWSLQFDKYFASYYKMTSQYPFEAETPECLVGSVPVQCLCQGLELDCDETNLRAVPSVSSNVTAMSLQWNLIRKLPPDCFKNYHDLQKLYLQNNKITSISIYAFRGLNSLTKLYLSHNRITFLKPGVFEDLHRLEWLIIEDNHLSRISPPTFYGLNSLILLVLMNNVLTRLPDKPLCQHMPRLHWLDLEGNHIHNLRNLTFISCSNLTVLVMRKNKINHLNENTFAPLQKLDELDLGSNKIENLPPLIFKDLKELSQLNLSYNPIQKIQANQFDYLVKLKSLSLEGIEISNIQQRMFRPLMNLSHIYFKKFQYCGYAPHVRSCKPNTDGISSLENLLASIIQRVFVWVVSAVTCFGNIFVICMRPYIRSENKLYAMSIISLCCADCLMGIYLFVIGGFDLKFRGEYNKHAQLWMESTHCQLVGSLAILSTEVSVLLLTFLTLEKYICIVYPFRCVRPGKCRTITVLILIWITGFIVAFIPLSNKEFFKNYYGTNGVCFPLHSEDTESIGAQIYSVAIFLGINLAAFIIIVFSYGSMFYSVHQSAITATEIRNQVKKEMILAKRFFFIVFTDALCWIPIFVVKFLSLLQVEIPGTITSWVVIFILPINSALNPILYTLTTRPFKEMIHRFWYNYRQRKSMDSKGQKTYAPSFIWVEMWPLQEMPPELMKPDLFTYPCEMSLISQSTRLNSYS
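HEK293 cells stably expressing RXFP1, treated 30 min at 37C with compounds plus PDE4 inhibitor Ro 20174; cAMP measured by HTRF TR-FRET. Normalized to buffer and 29 nM porcine relaxin; EC50 by Hill fit.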
Integrin act MD – qHTS for Activators of Integrin-Mediated Alleviation for Muscular Dystrophy | actives 0.064% (n = 350,000) | alpha7betagal myoblasts, beta-gal FDG fluorescence, 48 h | Potency, µM (series often up to 38.3 µM), hits mostly activators; also: nearly all actives have a fitted effect of over 60% in size
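alpha7betagal+/- myoblasts (passage 13, 250/well) treated 48 h at 37C with compounds at 1:260 dilution of DMSO stock. Lysed, then beta-galactosidase activity read as FDG fluorescence (ex 480/em 540) after 30 min, with pre-read for autofluorescence.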
gsp antagonist – qHTS for Antagonists of gsp, the Etiologic Mutation Responsible for Fibrous Dysplasia/McCune-Albright Syndrome: qHTS. gsp-mutant cells, cAMP HTRF, 30 min. Potency, µM (highest dose often 76.9 µM), actives largely listed as inhibitors. actives 0.4% (n = 340,000); calls by dose curve; cell line not stated here;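 also: intracellular cAMP measured with PDE inhibitor Ro 20-1724 present during compound exposure; nearly all actives have a fitted effect of over 65% in size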
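G418-selected cells were plated in DMEM/10% FBS for 16-24 h at 37C, then treated with compounds plus the PDE inhibitor […] (300 uM solution added) for 30 min at 37C. Intracellular cAMP was measured by HTRF after 30 min lysis at room temperature.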
RXFP1 antagonist – qHTS Assay for Antagonists of the Relaxin Receptor RXFP1; Relaxin receptor 1 (Homo sapiens), Q9HBX9; HEK293-RXFP1, relaxin-stimulated cAMP HTRF, 30 min; active compounds read low; activity change, negative = inhibition, % at 57.5 µM; actives 0.59% (n = 350,000); AID 1259400, 2018;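 active = activity change of -60% or lower, but not beyond a set lower limit; inconclusive = change between -60% and -40%, or beyond the set limit; inactive = change above -40%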
S-ASM inh – Inhibitors of Secretory Acid Sphingomyelinase (S-ASM): qHTS; Sphingomyelin phosphodiesterase (Homo sapiens), P17405; placental ASM, HMU-PC fluorogenic substrate, 60 min; Potency, µM (doses to about 57.5 µM), actives largely listed as inhibitors; actives 0.006% (n = 340,000); AID 504937, 2011
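Human placenta-derived ASM preincubated with compound 10 min at room temperature, then reacted with 9 uM (final) fluorogenic HMU-PC substrate for 60 min at 37 C. Stop solution raises pH to 10; fluorescence read at Ex 386/Em 447 nm.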
gsp agonist – qHTS for Agonist of gsp, the Etiologic Mutation Responsible for Fibrous Dysplasia/McCune-Albright Syndrome: qHTS. actives 0.13% (n = 340,000). gsp mutant cells, cAMP HTRF, 30 min. Potency, µM (top dose mostly 76.9 µM), usual class: activators; active = well fitted activation curve with a large enough effect; inconclusive = small, poorly fitted or top-dose-only effect, or another doubt; inactive = no such curve, though single readings can be large or run the other way; cell line not stated here;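 also: phosphodiesterase inhibitor Ro 20-1724 added with compounds to block cAMP breakdown; nearly all actives have a fitted effect of over 60% in size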
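Cells in DMEM/10% FBS with G418 were pretreated with compounds in DMSO plus […] (300 uM stock) for 30 min at 37C. cAMP was measured by HTRF (cAMP-d2 plus anti-cAMP antibody-K) after 30 min at room temperature.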
Each line names hits and unclear results; the compound was inactive in the other large screens. The list is not random: actives were taken first. Their share in the collection is about 1.1%. Unless noted, calls follow the shape of the dose curve; as a rule, active = well fitted curve in the direction sought with a large enough effect; inconclusive = small, poorly fitted or top-dose-only effect, or another doubt; inactive = no such curve, though single readings can be large; an effect the other way counts as inactive or inconclusive.

COc1cccc(/C=N/Nc2nccnc2Cl)c1O	RXFP1 antagonist -70
CC(OC(=O)c1ccc(O)cc1)C(=O)Nc1nc(-c2ccccc2)cs1 (centres undefined)	gsp antagonist inconclusive, RXFP1 antagonist -85.0
CC(=O)N1c2ccc(S(=O)(=O)N3CCC(C(=O)NCCc4ccc(Cl)cc4)CC3)cc2CC1C (centres undefined)	gsp antagonist 35µM, gsp agonist inconclusive
CC(Oc1ccccc1)C(=O)Nc1nc(-c2ccncc2)cs1 (centres undefined)	none
Cc1ccc2c(=O)n3c(nc2c1)C(C)NC(=O)c1cccnc1-3 (centres undefined)	gsp agonist 32µM (no result: RXFP1 agonist, gsp antagonist, S-ASM inh)
Cc1cc(C(=O)CSc2nncs2)c(C)n1-c1c(C)n(C)n(-c2ccccc2)c1=O	none
CC(=O)N1c2ccc(S(=O)(=O)N3CCC(C(=O)NCc4ccc(Cl)cc4)CC3)cc2CC1C (centres undefined)	gsp antagonist inconclusive
COc1ccc(C(=O)NCC(c2ccc(N(C)C)cc2)N2CCc3ccccc32)cc1OC (centres undefined)	none (no result: Integrin act MD, gsp antagonist, S-ASM inh, gsp agonist)
COc1ccccc1N1CCN(C(=O)Cn2ncc3c2-c2cc(C)ccc2OC3)CC1	none (no result: Integrin act MD, gsp antagonist, RXFP1 antagonist, S-ASM inh, gsp agonist)
COc1cc(C(=O)Nc2ccc3oc(-c4ccccc4)nc3c2)cc(OC)c1OC	RXFP1 antagonist -60.2 (no result: Integrin act MD, gsp antagonist, S-ASM inh, gsp agonist)
CSc1nc2c([nH]c3ccccc32)c(=O)n1-c1ccc(C)cc1	none (no result: Integrin act MD, gsp antagonist, RXFP1 antagonist, S-ASM inh, gsp agonist)
Cc1cc(OCC(=O)Nc2ccc3oc(-c4ccncc4)nc3c2)ccc1Cl	gsp antagonist 50.1µM
Brc1ccc(Nc2c3c(nc4nncn24)CCC3)cc1	none (no result: Integrin act MD, gsp antagonist, S-ASM inh, gsp agonist)
CCC(Sc1ccc2nnc(-c3cccnc3)n2n1)C(=O)OC (centres undefined)	RXFP1 agonist 14µM, gsp agonist inconclusive
Cc1cccc(OCCCn2c(CCNC(=O)C(C)(C)C)nc3ccccc32)c1	none (no result: Integrin act MD, gsp antagonist, S-ASM inh, gsp agonist)
COc1ccccc1CC1S/C(=N/N=C/c2ccco2)NC1=O (centres undefined)	gsp antagonist 28.2µM
O=C(c1cc(COc2cccc3cnccc23)on1)N1CCC(c2ccccc2Cl)C1 (centres undefined)	gsp antagonist 28µM
CCc1nc(N)nc(N)c1-c1ccc(N(C)Cc2ccccc2)c([N+](=O)[O-])c1	RXFP1 antagonist -103 (no result: RXFP1 agonist)
O=C(C1CCCCC1)N(Cc1cccnc1)c1nc2c(F)cccc2s1	RXFP1 antagonist -72 (no result: Integrin act MD, gsp antagonist, S-ASM inh, gsp agonist)
CN1c2cc(Cl)ccc2-c2nc(SCC(=O)Nc3ccc(F)cc3F)ncc2S1(=O)=O	RXFP1 agonist 32µM (no result: Integrin act MD, gsp antagonist, S-ASM inh, gsp agonist)
O=C(NCCOC(=O)c1ccc(Cl)c(S(=O)(=O)N2CCCCC2)c1)c1ccncc1	gsp antagonist 40µM
O=C(NC(=S)Nn1cnc2c(cnn2-c2ccccc2)c1=O)c1ccc(Cl)cc1	gsp antagonist inconclusive, RXFP1 antagonist -72
Cc1ccc(-c2nn(-c3ccccc3)cc2/C=C/C(=O)OCC(=O)NC2CC2)o1	gsp antagonist 50µM
CC(=O)c1cccc(NS(=O)(=O)c2cccc(S(=O)(=O)c3ccc(Br)cc3)c2)c1	none (no result: Integrin act MD, gsp antagonist, S-ASM inh, gsp agonist)
NC(=S)c1cc2ccc(O)cc2oc1=O	RXFP1 agonist 13µM, gsp agonist 2.5µM (no result: RXFP1 antagonist)
Cc1cc(NC(=O)CSc2ccc3nnc(-c4cccs4)n3n2)no1	gsp agonist 11µM (no result: RXFP1 antagonist)
N#C/C(=C(/O)c1ccc2c(c1)OCO2)c1nc2cc(C(F)(F)F)ccc2s1	Integrin act MD inconclusive, gsp antagonist 35.5µM
O=C(Nc1ccc2oc(-c3ccncc3)nc2c1)c1c(F)c(F)c(F)c(F)c1F	none
CCN(CC)c1ncnc2ccc(Br)cc12	gsp agonist 17.8µM
CCc1ccc(CN(C)C(=O)c2cc(COc3cccc4cnccc34)on2)cc1	gsp antagonist 35µM
Cc1nnc(NC(=O)CSc2cn(Cc3ccccc3)c3ccccc23)s1	gsp agonist 16µM
NC(=O)N[C@@H](CCC(=O)O)C(=O)O	none (no result: RXFP1 agonist, Integrin act MD, gsp antagonist, S-ASM inh, gsp agonist)
COc1cc(C(=O)Nc2ccc3oc(-c4cccnc4)nc3c2)cc(OC)c1OC	none
O=C(C=Cc1ccccn1)c1ccccc1O	none (no result: RXFP1 agonist)
COc1ccccc1C(=O)Nc1ccc2oc(-c3cccc4c(Br)cccc34)nc2c1	RXFP1 agonist 10µM (no result: Integrin act MD, gsp antagonist, S-ASM inh, gsp agonist)
COc1ccc(NS(=O)(=O)c2ccc(O)c(NC(=O)c3ccc(S(=O)(=O)N4CCCC4)cc3)c2)cc1	Integrin act MD inconclusive, RXFP1 antagonist -60
CN(C(=S)Nc1ccc(SC(F)F)cc1)C(c1ccccc1)c1ccccc1	gsp antagonist 6.3µM
CC(C)(C)C(=O)NCCc1nc2ccccc2n1CCCCOc1ccc(Cl)cc1	RXFP1 antagonist -85 (no result: Integrin act MD, gsp antagonist, S-ASM inh, gsp agonist)
Cc1cccc(C)c1NC(=O)CSc1ncc2c(n1)-c1ccc(Cl)cc1N(Cc1ccccc1)S2(=O)=O	RXFP1 agonist 10µM (no result: Integrin act MD, gsp antagonist, S-ASM inh, gsp agonist)
Cc1cccc(NC(=O)c2ccc(CN3CC(=O)N4CCCCC4C3=O)cc2)c1C (centres undefined)	none (no result: Integrin act MD, gsp antagonist, S-ASM inh, gsp agonist)
Cc1c(C(=O)Nc2cccc(C(F)(F)F)c2)oc2ccc(S(=O)(=O)N3CCOCC3)cc12	gsp antagonist inconclusive, S-ASM inh 22µM, gsp agonist inconclusive
Cc1ccc(-n2c(C)cc(C(=O)CSc3nncs3)c2C)cc1	gsp antagonist 25µM
O=C(Nc1nc(=O)c2ccccc2s1)c1ccc(Cl)cc1	RXFP1 agonist 32µM, gsp agonist inconclusive
COc1ccc(NS(=O)(=O)c2ccc(O)c(NC(=O)c3ccc(S(=O)(=O)N4CCCCCC4)cc3)c2)cc1	gsp antagonist inconclusive
COc1ccc(C(O)(CCC(C)C)C(CN2CCOCC2)c2ccccc2)cc1 (centres undefined)	RXFP1 antagonist inconclusive
COc1ccc(C2=NS(=O)(=O)N(C)C(C(=O)Nc3ccc(C(C)=O)cc3)=C2)cc1OC	gsp antagonist 32µM
CCOC(=O)c1ccc(N2CCN(c3cc(Cl)ccc3C)CC2)c(NC(=O)Nc2cccc(OC)c2)c1	none (no result: Integrin act MD, gsp antagonist, S-ASM inh, gsp agonist)
CCOC(=O)N1CCN(C(=O)CSCC(=O)Nc2nc(-c3ccc(OC)cc3)cs2)CC1	gsp antagonist 28µM
CCCCCC(O)(c1ccccc1)C(CN1CCOCC1)c1ccccc1 (centres undefined)	RXFP1 antagonist -64
Cc1ccc(C(c2cccc(Br)c2)c2c(C)[nH]c3ccccc23)s1 (centres undefined)	none (no result: Integrin act MD, gsp antagonist, S-ASM inh, gsp agonist)
CCC1=C(OC(=O)N(CC)CC)N2C(=O)OC(=NCCc3c[nH]c4ccccc34)[C@]2(Cc2ccccc2)[C@H]2C1=CC[C@H]1C(=O)N(CC(=O)OC)C(=O)[C@H]12	gsp antagonist inconclusive (no result: RXFP1 antagonist)
O=C(NCCN1CCOCC1)c1cc(-c2ccccc2)nc2ccccc12	none (no result: RXFP1 agonist, gsp antagonist, S-ASM inh)
